{"source": "the supplement of paper PMC8728848", "binders": {"B1": {"name": "SP16664B-bot-474-25-474 (Bacteroides ovatus) (protein)", "chain": "CEEDIEIGNKIDESSYLASTQLSGLLLDENTNKNSSVIELRNNEYSTNVVFRLSKLPQKGVDVQIAVEESYAAIYNTIHETDFEVFPAANVKIANNGTFVLAPDDKVTPSVKVTLTAFDGMEEDKTYIVPLTVTSSTEGVTFTETSKHMVLLVQDYRNKPNTNKGEDAVQTVLYFEVNDTNPLNALEFLTESGKYFFDHIVLFAANINWDPEKQRVYLANNENVQFLLDNNDKYLQPLRKAGMKIIISILGNHDEAGVAQLSDMGAREFARELAAYCRAYNLDGVAFDDEYSNSPDLSNPWLASPSAYAGSRLMYECKAVMPEKIVSLYNLGNMYSSSLQVIDGIEPGQYCDYAVADYGGAAGPGTGMTLKQCAGMSIELRRGSGNSSESTARSRKEAGYGYYMFFALDPSLYGSQVYRCQSVCKGLYDETLVYPSYYYKKNSTEREAIN"}}, "assay_in_all_cases": "glycan array binding signal (z-score within array); higher = stronger binding", "conditions_in_all_cases": "glycan notation: IUPAC condensed, linker removed", "key": {"[1]": {"target": "Fuc(a1-2)Gal(b1-4)GlcNAc(b1-3)[Fuc(a1-3)[Gal(b1-4)]GlcNAc(b1-6)]Gal(b1-4)Glc", "procedure,_shortened": "(§1)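 Negative Z-scores can be read as non-binding. The Z-score is calculated within each array and then averaged across arrays of one protein sequence at different concentrations or buffers and across linkers. Arrays, 3228 in all, were curated from the Consortium for Functional Glycomics database and kept only where the protein sequence was available.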"}, "[2]": {"target": "Fuc(a1-2)[Gal(a1-3)]Gal(b1-3)GlcNAc(b1-3)GalNAc", "procedure,_shortened": "as §1"}, "[3]": {"target": "Fuc(a1-2)[GalNAc(a1-3)]Gal(b1-3)GalNAc(b1-3)Gal(a1-4)Gal(b1-4)Glc", "procedure,_shortened": "as §1"}, "[4]": {"target": "Fuc(a1-2)[GalNAc(a1-3)]Gal(b1-3)GlcNAc(b1-6)GalNAc", "procedure,_shortened": "as §1"}, "[5]": {"target": "Fuc(a1-2)[GalNAc(a1-3)]Gal(b1-4)GlcNAc(b1-2)Man(a1-3)[Fuc(a1-2)[GalNAc(a1-3)]Gal(b1-4)GlcNAc(b1-2)Man(a1-6)]Man(b1-4)GlcNAc(b1-4)GlcNAc", "procedure,_shortened": "as §1"}, "[6]": {"target": "Fuc(a1-2)[GalNAc(a1-3)]Gal(b1-4)GlcNAc(b1-2)Man(a1-3)[Fuc(a1-2)[GalNAc(a1-3)]Gal(b1-4)GlcNAc(b1-2)Man(a1-6)]Man(b1-4)GlcNAc(b1-4)[Fuc(a1-6)]GlcNAc", "procedure,_shortened": "as §1"}, "[7]": {"target": "Fuc(a1-3)[Gal(b1-4)]GlcNAc(b1-2)Man(a1-3)[Fuc(a1-3)[Gal(b1-4)]GlcNAc(b1-2)Man(a1-6)]Man(b1-4)GlcNAc(b1-4)GlcNAc", "procedure,_shortened": "as §1"}, "Fuc(a1-4)GlcNAc": {"target": "Fuc(a1-4)GlcNAc", "procedure,_shortened": "as §1"}, "Gal(a1-2)Gal": {"target": "Gal(a1-2)Gal", "procedure,_shortened": "as §1"}, "Gal(a1-3)Gal": {"target": "Gal(a1-3)Gal", "procedure,_shortened": "as §1"}, "[8]": {"target": "Gal(a1-3)Gal(b1-3)GlcNAc(b1-6)GalNAc", "procedure,_shortened": "as §1"}, "[9]": {"target": "Gal(a1-3)Gal(b1-4)GlcNAc(b1-2)Man(a1-3)[Gal(a1-3)Gal(b1-4)GlcNAc(b1-2)Man(a1-6)]Man(b1-4)GlcNAc(b1-4)GlcNAc", "procedure,_shortened": "as §1"}, "[10]": {"target": "Gal(a1-3)Gal(b1-4)[Fuc(a1-3)]GlcNAc", "procedure,_shortened": "as §1"}, "[11]": {"target": "Gal(a1-3)Gal(b1-4)[Fuc(a1-3)]GlcNAc(b1-2)Man(a1-3)[Gal(a1-3)Gal(b1-4)[Fuc(a1-3)]GlcNAc(b1-2)Man(a1-6)]Man(b1-4)GlcNAc(b1-4)GlcNAc", "procedure,_shortened": "as §1"}, "Gal(a1-3)GalNAc": {"target": "Gal(a1-3)GalNAc", "procedure,_shortened": "as §1"}, "[12]": {"target": "Gal(a1-3)[Gal(a1-4)]Gal(b1-4)GlcNAc", "procedure,_shortened": "as §1"}, "[13]": {"target": "Gal(a1-4)Gal(b1-3)GlcNAc(b1-2)Man(a1-3)[Gal(a1-4)Gal(b1-3)GlcNAc(b1-2)Man(a1-6)]Man(b1-4)GlcNAc(b1-4)GlcNAc", "procedure,_shortened": "as §1"}, "Gal(b1-3)Gal": {"target": "Gal(b1-3)Gal", "procedure,_shortened": "as §1"}, "[14]": {"target": "Gal(b1-3)GalNAc(a1-3)[Fuc(a1-2)]Gal(b1-4)GlcNAc", "procedure,_shortened": "as §1"}, "[15]": {"target": "Gal(b1-3)GlcNAc(b1-2)[Gal(b1-3)GlcNAc(b1-6)]Man(a1-6)[Gal(b1-3)GlcNAc(b1-2)Man(a1-3)]Man(b1-4)GlcNAc(b1-4)GlcNAc", "procedure,_shortened": "as §1"}, "[16]": {"target": "Gal(b1-3)GlcNAc(b1-3)Gal(b1-4)GlcNAc(b1-2)Man(a1-3)[Gal(b1-3)GlcNAc(b1-3)Gal(b1-4)GlcNAc(b1-2)Man(a1-6)]Man(b1-4)GlcNAc(b1-4)GlcNAc", "procedure,_shortened": "as §1"}, "[17]": {"target": "Gal(b1-3)[Fuc(a1-4)]GlcNAc(b1-6)GalNAc", "procedure,_shortened": "as §1"}, "[18]": {"target": "Gal(b1-4)GlcNAc(b1-2)Man(a1-3)[Gal(b1-4)GlcNAc(b1-2)Man(a1-6)]Man(b1-4)GlcNAc(b1-4)GlcNAc", "procedure,_shortened": "as §1"}, "[19]": {"target": "Gal(b1-4)GlcNAc(b1-2)Man(a1-3)[Gal(b1-4)GlcNAc(b1-2)Man(a1-6)][Gal(b1-4)GlcNAc(b1-4)]Man(b1-4)GlcNAc(b1-4)[Fuc(a1-6)]GlcNAc", "procedure,_shortened": "as §1"}, "[20]": {"target": "Gal(b1-4)GlcNAc(b1-2)[Gal(b1-4)GlcNAc(b1-6)]Man(a1-6)[Gal(b1-4)GlcNAc(b1-2)Man(a1-3)]Man(b1-4)GlcNAc(b1-4)[Fuc(a1-6)]GlcNAc", "procedure,_shortened": "as §1"}, "[21]": {"target": "Gal(b1-4)GlcNAc(b1-3)Gal(b1-3)GlcNAc", "procedure,_shortened": "as §1"}, "[22]": {"target": "Gal(b1-4)GlcNAc(b1-3)Gal(b1-4)GlcNAc(b1-2)Man(a1-3)[Gal(b1-4)GlcNAc(b1-3)Gal(b1-4)GlcNAc(b1-2)Man(a1-6)]Man(b1-4)GlcNAc(b1-4)GlcNAc", "procedure,_shortened": "as §1"}, "[23]": {"target": "Gal(b1-4)GlcNAc(b1-3)Gal(b1-4)GlcNAc(b1-3)Gal(b1-4)GlcNAc", "procedure,_shortened": "as §1"}, "[24]": {"target": "Gal(b1-4)GlcNAc(b1-3)Gal(b1-4)GlcNAc(b1-3)Gal(b1-4)GlcNAc(b1-2)Man(a1-3)[Gal(b1-4)GlcNAc(b1-3)Gal(b1-4)GlcNAc(b1-3)Gal(b1-4)GlcNAc(b1-2)Man(a1-6)]Man(b1-4)GlcNAc(b1-4)GlcNAc", "procedure,_shortened": "as §1"}, "[25]": {"target": "Gal(b1-4)GlcNAc(b1-3)Gal(b1-4)GlcNAc(b1-3)Gal(b1-4)GlcNAc(b1-2)[Gal(b1-4)GlcNAc(b1-3)Gal(b1-4)GlcNAc(b1-3)Gal(b1-4)GlcNAc(b1-6)]Man(a1-6)[Gal(b1-4)GlcNAc(b1-3)Gal(b1-4)GlcNAc(b1-3)Gal(b1-4)GlcNAc(b1-2)Man(a1-3)]Man(b1-4)GlcNAc(b1-4)[Fuc(a1-6)]GlcNAc", "procedure,_shortened": "as §1"}}, "note": "About 410 targets per protein were measured; listed, in parts, are those with the strongest signals and a random draw of the rest."}
{"binder": "B1", "values": [{"measurement": "glycan array binding signal (z-score)", "setting": "[1]", "result": -0.136}, {"measurement": "glycan array binding signal (z-score)", "setting": "[2]", "result": -0.535}, {"measurement": "glycan array binding signal (z-score)", "setting": "[3]", "result": -0.296}, {"measurement": "glycan array binding signal (z-score)", "setting": "[4]", "result": -0.622}, {"measurement": "glycan array binding signal (z-score)", "setting": "[5]", "result": 0.635}, {"measurement": "glycan array binding signal (z-score)", "setting": "[6]", "result": 1.16}, {"measurement": "glycan array binding signal (z-score)", "setting": "[7]", "result": 2.22}, {"measurement": "glycan array binding signal (z-score)", "setting": "Fuc(a1-4)GlcNAc", "result": 2.34}, {"measurement": "glycan array binding signal (z-score)", "setting": "Gal(a1-2)Gal", "result": 0.194}, {"measurement": "glycan array binding signal (z-score)", "setting": "Gal(a1-3)Gal", "result": -0.094}, {"measurement": "glycan array binding signal (z-score)", "setting": "[8]", "result": 0.049}, {"measurement": "glycan array binding signal (z-score)", "setting": "[9]", "result": 2.23}, {"measurement": "glycan array binding signal (z-score)", "setting": "[10]", "result": -0.366}, {"measurement": "glycan array binding signal (z-score)", "setting": "[11]", "result": 1.65}, {"measurement": "glycan array binding signal (z-score)", "setting": "Gal(a1-3)GalNAc", "result": -0.504}, {"measurement": "glycan array binding signal (z-score)", "setting": "[12]", "result": -0.405}, {"measurement": "glycan array binding signal (z-score)", "setting": "[13]", "result": 1.04}, {"measurement": "glycan array binding signal (z-score)", "setting": "Gal(b1-3)Gal", "result": -0.262}, {"measurement": "glycan array binding signal (z-score)", "setting": "[14]", "result": -0.291}, {"measurement": "glycan array binding signal (z-score)", "setting": "[15]", "result": 0.525}, {"measurement": "glycan array binding signal (z-score)", "setting": "[16]", "result": -0.246}, {"measurement": "glycan array binding signal (z-score)", "setting": "[17]", "result": 0.134}, {"measurement": "glycan array binding signal (z-score)", "setting": "[18]", "result": -0.21}, {"measurement": "glycan array binding signal (z-score)", "setting": "[19]", "result": -0.39}, {"measurement": "glycan array binding signal (z-score)", "setting": "[20]", "result": -0.218}, {"measurement": "glycan array binding signal (z-score)", "setting": "[21]", "result": -0.433}, {"measurement": "glycan array binding signal (z-score)", "setting": "[22]", "result": 1.81}, {"measurement": "glycan array binding signal (z-score)", "setting": "[23]", "result": -0.33}, {"measurement": "glycan array binding signal (z-score)", "setting": "[24]", "result": 1.88}, {"measurement": "glycan array binding signal (z-score)", "setting": "[25]", "result": 2.21}]}
